Data as given in the supplement of paper PMC8728848.
The sample as a whole holds a higher share of the strongest signals than the screen did.

Tests used:
Experiment in all cases: glycan array binding signal (z-score within array); higher = stronger binding
Details in all cases: glycan notation: IUPAC condensed, linker removed
[1] = biological target: Fuc(a1-2)Gal(b1-3)[Fuc(a1-4)]GlcNAc(b1-2)Man(a1-3)[Fuc(a1-2)Gal(b1-3)[Fuc(a1-4)]GlcNAc(b1-2)Man(a1-6)]Man(b1-4)GlcNAc(b1-4)GlcNAc
Procedure, shortened: (§1)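 Glycan array binding is given as a within-array Z-score, which can be read as non-binding when negative. The arrays, 3228 of them, came from the Consortium for Functional Glycomics database and were retained only where the protein sequence was available. Z-scores were averaged across arrays of the same protein sequence at different concentrations or buffers and across linkers.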

[2] = biological target: Fuc(a1-2)[GalNAc(a1-3)]Gal(b1-4)GlcNAc
Procedure, shortened: as §1

[3] = biological target: Fuc(a1-2)[GalNAc(a1-3)]Gal(b1-4)GlcNAc(b1-2)Man(a1-3)[GalNAc(a1-3)[Fuc(a1-2)]Gal(b1-4)GlcNAc(b1-2)Man(a1-6)]Man(b1-4)GlcNAc(b1-4)GlcNAc
Procedure, shortened: as §1

[4] = biological target: Fuc(a1-3)[Gal(b1-4)]GlcNAc
Procedure, shortened: as §1

[5] = biological target: Fuc(a1-3)[Gal(b1-4)]GlcNAc(b1-2)Man(a1-3)[Fuc(a1-3)[Gal(b1-4)]GlcNAc(b1-2)Man(a1-6)]Man(b1-4)GlcNAc(b1-4)GlcNAc
Procedure, shortened: as §1

[6] = biological target: Fuc(a1-3)[Gal3S(b1-4)]GlcNAc
Procedure, shortened: as §1

[7] = biological target: Fuc(a1-3)[GalNAc(b1-4)]GlcNAc
Procedure, shortened: as §1

[8] = biological target: Gal(a1-3)Gal(b1-4)[Fuc(a1-3)]GlcNAc(b1-2)Man(a1-3)[Gal(a1-3)Gal(b1-4)[Fuc(a1-3)]GlcNAc(b1-2)Man(a1-6)]Man(b1-4)GlcNAc(b1-4)GlcNAc
Procedure, shortened: as §1

[9] = biological target: Gal(b1-3)GalNAc(b1-4)Gal(b1-4)Glc
Procedure, shortened: as §1

[10] = biological target: Gal(b1-3)GlcNAc(b1-2)Man(a1-3)[Gal(b1-3)GlcNAc(b1-2)Man(a1-6)]Man(b1-4)GlcNAc(b1-4)[Fuc(a1-6)]GlcNAc
Procedure, shortened: as §1

[11] = biological target: Gal(b1-3)[Fuc(a1-4)]GlcNAc(b1-2)Man(a1-3)[Gal(b1-3)[Fuc(a1-4)]GlcNAc(b1-2)Man(a1-6)]Man(b1-4)GlcNAc(b1-4)[Fuc(a1-6)]GlcNAc
Procedure, shortened: as §1

[12] = biological target: Gal(b1-4)GlcNAc(b1-2)[Gal(b1-4)GlcNAc(b1-4)]Man(a1-3)[Gal(b1-4)GlcNAc(b1-2)Man(a1-6)]Man(b1-4)GlcNAc(b1-4)GlcNAc
Procedure, shortened: as §1

Gal3S(b1-4)GlcNAc6S = biological target: Gal3S(b1-4)GlcNAc6S
Procedure, shortened: as §1

Gal4S(b1-4)GlcNAc = biological target: Gal4S(b1-4)GlcNAc
Procedure, shortened: as §1

[13] = biological target: GlcNAc(b1-2)Man(a1-3)[GlcNAc(b1-2)Man(a1-6)]Man(b1-4)GlcNAc(b1-4)GlcNAc
Procedure, shortened: as §1

[14] = biological target: GlcNAc(b1-4)GlcNAc(b1-4)GlcNAc(b1-4)GlcNAc(b1-4)GlcNAc
Procedure, shortened: as §1

Kdn(a2-3)Gal(b1-3)GlcNAc = biological target: Kdn(a2-3)Gal(b1-3)GlcNAc
Procedure, shortened: as §1

[15] = biological target: Neu5Ac(a2-3)Gal(b1-3)GalNAc(b1-3)Gal(a1-4)Gal(b1-4)Glc
Procedure, shortened: as §1

[16] = biological target: Neu5Ac(a2-3)Gal(b1-4)GlcNAc(b1-6)[Neu5Ac(a2-3)Gal(b1-3)]GalNAc
Procedure, shortened: as §1

[17] = biological target: Neu5Ac(a2-3)Gal(b1-4)[Fuc(a1-3)]GlcNAc(b1-3)Gal
Procedure, shortened: as §1

[18] = biological target: Neu5Ac(a2-3)Gal(b1-4)[Fuc(a1-3)]GlcNAc(b1-3)Gal(b1-4)GlcNAc
Procedure, shortened: as §1

[19] = biological target: Neu5Ac(a2-3)Gal(b1-4)[Fuc(a1-3)]GlcNAc6S
Procedure, shortened: as §1

[20] = biological target: Neu5Ac(a2-3)Gal6S(b1-4)GlcNAc
Procedure, shortened: as §1

[21] = biological target: Neu5Ac(a2-6)Gal(b1-4)GlcNAc6S
Procedure, shortened: as §1

[22] = biological target: Neu5Ac(a2-8)Neu5Ac(a2-3)Gal(b1-4)Glc
Procedure, shortened: as §1

[23] = biological target: Neu5Ac(a2-8)Neu5Ac(a2-8)Neu5Ac(a2-8)Neu5Ac(a2-3)[GalNAc(b1-4)]Gal(b1-4)Glc
Procedure, shortened: as §1

[24] = biological target: Neu5Ac9Ac(a2-3)Gal(b1-3)GlcNAc
Procedure, shortened: as §1

[25] = biological target: Neu5Gc(a2-3)Gal(b1-3)GlcNAc
Procedure, shortened: as §1

B1: CCL2 (Coprinopsis cinerea), B3GA02 (protein)
chain: MDSPAVTLSAGNYIIYNRVLSPRGEKLALTYPGRQRTPVTVSPLDGSSEQAWILRSYDSNSNTWTISPVGSPNSQIGWGAGNVPVVLPPNNYVWTLTLTSGGYNIQDGKRTVSWSLNNATAGEEVSIGADATFSGRWVIEKV
[1]
  glycan array binding signal (z-score): -0.067
[2]
  glycan array binding signal (z-score): -0.286
[3]
  glycan array binding signal (z-score): -0.269
[4]
  glycan array binding signal (z-score): 0.752
[5]
  glycan array binding signal (z-score): 3.53
[6]
  glycan array binding signal (z-score): -0.279
[7]
  glycan array binding signal (z-score): 4.84
[8]
  glycan array binding signal (z-score): 4.37
[9]
  glycan array binding signal (z-score): -0.293
[10]
  glycan array binding signal (z-score): -0.283
[11]
  glycan array binding signal (z-score): -0.19
[12]
  glycan array binding signal (z-score): -0.268
Gal3S(b1-4)GlcNAc6S
  glycan array binding signal (z-score): -0.276
Gal4S(b1-4)GlcNAc
  glycan array binding signal (z-score): -0.26
[13]
  glycan array binding signal (z-score): -0.257
[14]
  glycan array binding signal (z-score): -0.255
Kdn(a2-3)Gal(b1-3)GlcNAc
  glycan array binding signal (z-score): -0.257
[15]
  glycan array binding signal (z-score): -0.278
[16]
  glycan array binding signal (z-score): -0.27
[17]
  glycan array binding signal (z-score): 5.39
[18]
  glycan array binding signal (z-score): 4.93
[19]
  glycan array binding signal (z-score): 4.45
[20]
  glycan array binding signal (z-score): 4.88
[21]
  glycan array binding signal (z-score): -0.205
[22]
  glycan array binding signal (z-score): -0.275
[23]
  glycan array binding signal (z-score): -0.286
[24]
  glycan array binding signal (z-score): -0.294
[25]
  glycan array binding signal (z-score): -0.282
